# Only some compounds are listed: those with a hit (about 3.5% of all), similar ones and a draw of the others.
# Smad3 inh = blocks human Smad3 binding to FoxH1 peptide | P84022 | hit rate 0.29% among 88,000 | TR-FRET Smad3/Dy647-FoxH1 peptide binding, europium anti-His | inhibition, % at 25 µM;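 active means compounds that reduce the energy-transfer binding signal between the protein and its labelled peptide by more than half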;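 further: 0% = Smad3 plus labelled peptide maximal FRET and 100% = peptide-only background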
# MT1-MMP txn act = MT1-MMP promoter transcription activation; HT1080 MT1-MMP promoter luciferase reporter, luminescence, overnight; active compounds read high; activation factor at 10 µM; hit rate 0.16% among 86,000; AID 750;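 active means activation factor of at least 2 for MT1-MMP transcription at 10 µM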
# ERb coact inh = ER-beta (human) coactivator binding inhibition; Q92731; TR-FRET ER-beta LBD / SRC1-Cy5 peptide binding; receptor agonist-loaded with 1 µM estradiol; inhibition, % at 25.6 µM; hit rate 1.3% among 86,000;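 active means compounds whose percent inhibition of the receptor-coactivator binding signal exceeds about 50% in the single-dose screen, limit read from the data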;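 further: 0% = receptor plus peptide wells without compound and 100% = peptide-only wells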
# Target sequence (Q92731 whole entry, looked up, the tested form may be a part): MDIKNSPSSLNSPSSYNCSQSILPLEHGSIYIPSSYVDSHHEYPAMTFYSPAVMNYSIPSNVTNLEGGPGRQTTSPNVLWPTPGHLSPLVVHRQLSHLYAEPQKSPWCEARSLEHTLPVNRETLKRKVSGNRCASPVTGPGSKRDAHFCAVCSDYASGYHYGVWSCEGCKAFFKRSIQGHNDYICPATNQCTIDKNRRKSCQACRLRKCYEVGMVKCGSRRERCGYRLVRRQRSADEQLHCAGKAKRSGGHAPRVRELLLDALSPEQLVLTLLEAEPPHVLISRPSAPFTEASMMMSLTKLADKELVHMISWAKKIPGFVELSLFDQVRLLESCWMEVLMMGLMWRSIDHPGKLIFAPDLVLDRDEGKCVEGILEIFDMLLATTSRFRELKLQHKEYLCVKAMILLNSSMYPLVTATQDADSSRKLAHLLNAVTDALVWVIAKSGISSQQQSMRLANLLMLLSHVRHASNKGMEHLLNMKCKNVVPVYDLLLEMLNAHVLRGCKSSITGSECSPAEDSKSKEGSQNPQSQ
# MMP-13 inhibitor = blocks human MMP13 activity; inhibition, % at 4 µM; MMP-13 fTHP FRET cleavage, Mca fluorescence; AID 570; hit rate 0.07% among 65,000;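 active means inhibition above the mean of compound-free control plate wells plus 3 SD, cut at about 14% in these data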;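 further: 0% = DMSO wells and 100% = wells with reference MMP-13 inhibitor after basal subtraction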
# ERa coact pot = enhances coactivator binding to human estrogen receptor alpha | P03372 | TR-FRET ERalpha-LBD/SRC-Cy5 coactivator binding, 2 h; 100 = basal binding, no effect | coactivator binding (% of control), % at 25.6 µM | hit rate 1.3% among 86,000 | AID 639; in the data active means activity above about 200%;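 further: binding measured in presence of low estradiol as agonist stimulus; 0% = peptide alone without receptor and 100% = receptor with peptide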
# ERa coact inh = ER-alpha (human) coactivator binding inhibition. P03372. TR-FRET ER-alpha LBD / SRC-1 peptide, estradiol-bound. inhibition, % at 25.6 µM. hit rate 1.7% among 86,000. AID 629; in the data active means inhibition above about 50%;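 further: 0% = receptor plus peptide control and 100% = peptide only without receptor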
# The depositor's hits bear a star; i = inactive; / = no result shown; [ ] = another dose, or the depositor's remark.
SMILES,Smad3 inh,MT1-MMP txn act,ERb coact inh,MMP-13 inhibitor,ERa coact pot,ERa coact inh
O=C(COC(=O)CC1CCCC1)Nc1cc2c(cc1Cl)C(=O)c1ccccc1C2=O,12,1.7,46,/,62,52*
COc1ccc(CCNc2ccc(C)cc2)cc1,9,1.2,-2,/,99,-2
COc1ccc(C)cc1NC(=O)Nc1ccc(Br)cn1,6,1.2,34,/,243*,10
Cc1cc(C)c(C(=O)CC2(O)C(=O)Nc3ccccc32)cc1C (centres undefined),-2,1,12,4,97,14
CC1(C)CC(NC(=O)C2CCCCC2C(=O)O)CC(C)(C)N1 (centres undefined),3,1.1,0,1,112,-4
N#Cc1nc(-c2ccc(OCc3ccccc3)cc2)oc1NCCN1CCOCC1,7,1.1,8,-93,235*[fluorescence artefact?],11
CC1CCN(S(=O)(=O)c2ccc(NC(=O)Cc3cccs3)cc2)CC1,-4,1.3,62*,/,57,74*
COC(=O)Cn1cnc2c(nnn2-c2ccc(C)cc2)c1=O,-9,1.1,3,-1,112,-5
O=C(CSc1nnc(-c2ccccc2)n1Cc1ccccc1)N1CCOCC1,7,1,-38,3,107,-41
Cn1nc(CC(=O)Nc2ncc(Br)s2)c2ccccc2c1=O,18,/,50*,0,88,36
O=C(C1CCCCC1)N1CCN(S(=O)(=O)c2ccc(Br)cc2)CC1,5,1.1,-1,0,103,-1
O=S(=O)(/N=C(/Sc1ccccc1)c1ccccc1)c1ccccc1,5,1,54*[fluorescence artefact?],/,64,77*
Cc1ccc(OCC(=O)N2CCN(C(=O)c3cccs3)CC2)cc1,-7,1.2,-16,4,100,-7
O=C(Nc1c(-c2ccccc2)nc2sccn12)c1ccccc1,51*,1.1,71*[fluorescence artefact?],-3,71,72*[fluorescence artefact?]
O=C(CSc1nnc(-c2cccs2)n1-c1ccccc1)Nc1ccccc1,-218,1.1,11,-1,969*[fluorescence artefact?],-31
CCOc1ncccc1C(=O)OCC(=O)N1CC(=O)Nc2ccccc21,-1,1,11,4,108,1
CC1=CC(C)(C)N(C(=O)c2ccc(F)cc2)c2cc3c(cc21)OCO3,-2,1.3,-3,0,39,0
Cc1cc(C)cc(NC(=O)Cn2c(=O)oc3cc(S(=O)(=O)N4CCC(C)CC4)ccc32)c1,-7,/,54*[fluorescence artefact?],/,26,89*[fluorescence artefact?]
CSc1ccccc1NC(=O)c1cnccn1,6,1.2,43,0,64,56*[fluorescence artefact?]
COCCOC(=O)c1c(C)n(C)c2ccc(OC(=O)c3cccs3)cc12,0,1.2,6,-2,109,-6
CC(=O)Nc1nc2c(c3c1c(=O)oc1ccccc13)CCCC2,1,1.3,4,-5,145,1
O=C1c2ccccc2C(=O)c2c1ccc(C(=O)O)c2-c1ccc2ccccc2c1,10,/,/,/,/,/
COc1ccc(OCCC(=O)OCC(=O)NCc2ccco2)cc1,2,1.1,50,1,233*[fluorescence artefact?],81*
N#Cc1c(/N=C/c2cc(Br)cs2)sc2c1CCC2,-2,2.2*,38,/,66,13
CN1CCc2c(sc(/N=C/c3ccco3)c2C(N)=O)C1,-5,1.2,0,-70,104,-9
SMILES,Smad3 inh,MT1-MMP txn act,ERb coact inh,MMP-13 inhibitor,ERa coact pot,ERa coact inh
Cn1c(C(=O)N2CCc3ccccc3C2)cc2oc3ccccc3c21,/,1.3,/,-3,/,/
COc1cc(NC(=O)c2cccs2)c(OC)cc1NC(=O)CCn1nnc2ccccc21,-9,1.1,51*[fluorescence artefact?],3,112,-1
Cc1nnc(SCCn2c(N3CC(C)CC(C)C3)nc3c2c(=O)[nH]c(=O)n3C)s1 (centres undefined),10,0.9,5,3,108,-4
CCn1c(CC(=O)Nc2ccccc2F)nnc1SCC(=O)N1CCN(c2ccccc2)CC1,2,1.1,-19,3,113,-21
CCOC(=O)c1c(NC(=O)CSc2nnc(-c3ccco3)o2)sc(C(C)=O)c1C,5,1.1,-3,3,156,10
COc1ccc(Cc2nn3c(-c4ccccc4OC)nnc3s2)cc1,-2,1.1,-4,-3,93,-10
O=c1c2ccccc2c(C=NCCO)c(O)n1-c1ccccc1,-2,1.3,-3,15*,107,-1
c1cncc(-c2nc(Oc3ccc(-c4nnco4)cc3)c3c4c(sc3n2)CCCC4)c1,-5,1.2,5,-3,258*[fluorescence artefact?],18
C=CCn1c(SCc2c(F)c(F)c(F)c(F)c2F)nc(O)cc1=O,4,1.1,-4,0,97,6
CN1C(=O)NC(c2ccc(O)cc2)C(C(=O)c2cccs2)C1(O)C(F)(F)F (centres undefined),13,1.1,8,-10,104,10
CCOC(=O)c1ccc(Nc2cc(C)nc(N3CCOCC3)n2)cc1,/,1.2,/,-38,/,/
Cn1cnnc1SCc1cccc(Br)c1,-13,1,52*[fluorescence artefact?],/,89,21
Cc1ccc(S(=O)(=O)N(C)Cc2nc(-c3ccc(Br)cc3)no2)cc1,0,1.1,-11,2,114,2
CN(c1ccccc1C(=O)Nc1ccc2c(c1)OCO2)S(C)(=O)=O,-5,1.2,53*[fluorescence artefact?],3,62,48
CCn1nc(C)c(NC(=O)/C=C/c2ccc(OC)c(COc3ccc(Cl)cc3Br)c2)c1C,-4,1,52*[fluorescence artefact?],/,311*[fluorescence artefact?],95*[fluorescence artefact?]
O=C(OCc1cc(=O)n2cc(Br)ccc2n1)C1COc2ccccc2O1 (centres undefined),3,1.1,28,-5,77,34
Cc1ccc(O)c(-c2cc(-c3cccc(F)c3)n[nH]2)c1,-7,2.1*,6,/,81,6
COCC(=O)Nc1c(C(=O)Nc2ccccc2OC)oc2ccccc12,4,1,10,3,213*[fluorescence artefact?],5
CCCC(=O)C1=C(O)C(C(=O)OC)C(C)(C)CC1=Nc1ccc(N)cc1 (centres undefined),-6,1,-1,/,100,-5
O=C(c1c(F)cccc1F)N1CCC(O)(c2cccnc2)CC1,-13,1.1,8,1,91,8
COc1ccc(NC(=O)c2c(OC)cccc2OC)c(OC)c1,4,1.1,43,-1,83,19
Clc1cccc(-c2ccc(/C=N/n3cnnc3)o2)c1,2,1.1,-8,-1,101,-6
CCOC(=O)c1cnn(-c2nc(SC)nc3sc4c(c23)CCC4)c1N,14,1.1,60*,0,61,75*[fluorescence artefact?]
Oc1ccccc1-c1nnc(SCCN2CCOCC2)n1Cc1ccccc1,14,1.3,59*,-7,86,26
CC1CCN(S(=O)(=O)c2ccc(NC(=O)CN3CCOCC3)cc2)CC1,13,1,-4,/,97,13
Cc1nn(Cc2ccc(Cl)cc2)c2sc(C(=O)OCC(N)=O)cc12,4,0.9,1,/,97,1
CCOC(=O)C1=C(O)/C(=C/c2cn(CC(=O)NCC3CCCO3)c3ccccc23)SC1=Nc1ccc(C)cc1 (centres undefined),-13,1.1,45,/,56,78*

# From PubChem
